CDC25B CDK2 inh: primary biochemical HTRF screen for blockers of M-phase inducer phosphatase 2 binding to CDK2/cyclin A. HTRF CDC25B-CDK2/CyclinA binding, anti-His/anti-Flag; active compounds read high. actives 0.72% (n = 94,000). z-score (concentration not given with the values). P30305+P24941; in the data active = z-score above about 3.2
TAR Tat displ: TAR RNA-Tat peptide displacers, HIV-1, primary screen, biochemical, FRET, FAM/TAMRA-labeled Tat; HIV-1 TAR RNA, Tat peptide displacement FRET; active compounds read high; z-score (test concentration not listed); actives 0.6% (n = 100,000); active = z-score of 3 or more in at least 2 runs
Active calls of the source: *; nt = no result shown. Most compounds without a hit are left out; they make up all but 0.93% or so of the library.

SMILES	CDC25B CDK2 inh	TAR Tat displ
COc1cccc(Cn2cc3c(-c4ccc(OC)c(OC)c4)nnc-3c3cc4c(cc32)OCCO4)c1	2.8	5.1*
O=S(=O)(CCN(CC1CCCO1)S(=O)(=O)c1ccccc1)N1CCNCC1 (stereo unspecified)	nt	0.13
Cc1cc(C)cc(NS(=O)(=O)c2cc3c4c(c2)C(C)C(=O)N4CCC3)c1 (stereo unspecified)	nt	0.66
CCOC(=O)c1ccc2c(c1)[C@@H]1C=CC[C@@H]1[C@H](c1ccc(C(=O)O)cc1)N2	1.6	8*
CC(C)c1ccc(-c2c(NCc3ccc(F)cc3)c(=O)c2=O)cc1	nt	0.59
CN(Cc1ccccc1)C(=O)CSc1nc(-c2ccccc2)nc2cc(=O)[nH]n12	nt	10*
Cc1ccc(-c2[nH]nc3nc(-c4ccc(O)c(O)c4)cc(C(=O)O)c23)cc1	-0.27	20*
COCCn1c(CN(Cc2ccccc2)Cc2ccccc2)nc2c1c(=O)[nH]c(=O)n2C	-0.68	-0.29
COCCNc1cc(N2CCCC2)c2noc3c2c1C(=O)c1ccccc1-3	-2.1	-1.2
COc1ccc(CC(=O)NN)cc1OC	-1.6	nt
O=c1[nH]cnc2nn(-c3ccccc3)cc12	1.2	4*
Nc1ccc2nc(SCC(=O)Nc3ccc4nc(SCC(=O)NC5CC5)sc4c3)sc2c1	19*	nt
O=C(NCCC1=CCCCC1)c1nnc(Cc2ccc3c(c2)OCO3)o1	0.23	1.1
Cc1c(C(=O)O)sc2ncnc(Nc3ccccc3F)c12	nt	21*
CC(=O)Oc1cc2c(C(=O)NCC3CCCO3)c(C)oc2c2ccccc12 (stereo unspecified)	2.3	1.3
CCC(=O)Nc1nc2c(s1)CC(C(C)(C)C)CC2 (stereo unspecified)	1.5	0.69
O=C(NCCCN1CCC(N2CCCCC2)CC1)C1CCCN(c2nc3cccnc3s2)C1 (stereo unspecified)	nt	0.66
COc1ccc(Cl)cc1NC(=O)Cn1nc2c(cc1=O)CCC2	-1.3	-1
Cc1ccc(/C=C/c2nn3c(-c4ccncc4)nnc3s2)cc1	-2.1	-1.2
O=C(Nc1ccc(F)cc1)c1ccc(Cn2nc(N3CCN(c4ccc(F)cc4)CC3)ccc2=O)o1	nt	0.64
COC(=O)C1=C(C(=O)OC)SC(=C2C(=S)C(C)(C)Nc3cc(C)ccc32)S1	13*	1.5
O=C(CSc1nnc(-c2ccco2)c(-c2ccco2)n1)Nc1cnc2ccccc2c1	0.46	26*
O=S1(=O)C[C@H](NC2CCCC2)[C@@H](S(=O)(=O)c2cccs2)C1	0.17	-3.7
CCC(=O)N1CCc2cc(Br)cc(S(=O)(=O)NCC3CCCN3CC)c21 (stereo unspecified)	4.5*	nt
COc1ccc(C(=O)CSc2n[nH]c(-c3ccco3)n2)cc1C	-3.2	-1.9
SMILES	CDC25B CDK2 inh	TAR Tat displ
O=C(O)CSc1ccc(F)cc1	nt	0.74
CCCNS(=O)(=O)c1ccc2c(c1)NC(=O)C(C)S2 (stereo unspecified)	nt	2.2
COCCNC(=O)Nc1ccc2snnc2c1	7.8*	1.8
Cc1nn(-c2nc3ccccc3[nH]2)c2c1C(c1ccc(C(=O)O)cc1)CC(=O)N2 (stereo unspecified)	nt	25*
Cc1ccccc1CSc1nc(-c2ccccc2)c(C#N)c(=O)[nH]1	-1.7	-0.23
O=C1C(=O)N(CC(O)CN2C(=O)C(=O)c3ccccc32)c2ccccc21	2.3	15*
COc1ccc(C2OC(c3cc(C4CC4)nc4ccccc34)=NN2C(C)=O)c(OC)c1 (stereo unspecified)	nt	9.2*
O=c1cccc2ccc(O)c(O)c2c1O	nt	25*
O=C(O)CSCC(=O)Nc1cc(C(F)(F)F)cc(C(F)(F)F)c1	8.4*	nt
CCN(CC)C(=O)c1oc2ccccc2c1NC(=O)C(C)(C)C	nt	0.42
CC1SCC(=NOC(=O)Nc2ccc(Cl)cc2)CS1 (stereo unspecified)	-1.5	nt
COc1ccc(-c2nnc3c4cc5c(cc4n(Cc4ccccc4)cc2-3)OCCO5)cc1	-0.78	-0.71
CCOC(=O)CN1CSC2=C(C#N)C(c3ccc(F)cc3)CC(=O)N2C1 (stereo unspecified)	-0.34	2.3
Cc1c(/C=C/C(=O)Nc2ccc(F)cc2)sc2ccccc12	-1.1	nt
COc1cc(-c2coc3cc(OCc4ccccc4)c(OC)c(O)c3c2=O)cc(OCc2ccccc2)c1OC	nt	26*
Cc1cc(C)cc(NC(=O)CSc2nc(-c3ccccc3)nc3cc(=O)[nH]n23)c1	nt	0.65
CCOCCCNC(=O)C1=Cc2cc(Br)ccc2OC1	nt	0.41
COc1cc(OC)c(Nc2ncnc3sc(C(=O)O)c(C)c23)cc1Cl	nt	4.2*
CCOc1ccc(C2CC(=O)N3CN(C4CCCC4)CSC3=C2C#N)cc1 (stereo unspecified)	1.9	2.3
CC(C)NCC(O)COc1ccc(COCCOC(C)C)cc1 (stereo unspecified)	5.2*	-0.4
COc1ccc(S(=O)(=O)NCCc2csc3nc(-c4ccc(F)cc4)nn23)cc1F	nt	1.2
O=C1CC(=O)Nc2cc(S(=O)(=O)N3CCN(c4ccccc4)CC3)ccc2N1	-0.39	0.31
CCCN1C(=O)c2ccc(-c3ccco3)n2CC1(C)C(=O)NC1CCCCC1 (stereo unspecified)	nt	-6.5
Cc1ccc(-n2cnc3cc(NCc4ccncc4)ccc32)cc1	3.5	-0.08
CCOCCCNC(=O)C(CC(C)C)N1Cc2ccccc2C1=O (stereo unspecified)	nt	1.4
SMILES	CDC25B CDK2 inh	TAR Tat displ
CC(C)c1nn2c(=O)cc(CSCC(=O)Nc3ccc(F)cc3)nc2s1	nt	0.39
Cc1c(C(=O)O)sc2ncnc(Nc3cccc(Cl)c3)c12	nt	21*
COC(=O)c1sccc1NC(=O)COCc1cc(-c2cccs2)on1	nt	0.14
CCOC(=O)c1c(N)n(-c2ccc(C)c(C)c2)c2nc3ccccc3nc12	-2.2	1.6
O=C(CSc1nc2c(c(=O)[nH]1)CCCC2)Nc1ccccc1F	-1.6	15*
O=S(=O)(O)c1cccc(Nc2nc(Cl)nc(Cl)n2)c1	0.78	nt
Cc1nc2ccc(-c3nc4ccc(N)cc4[nH]3)cc2[nH]1	5*	nt
CCOc1c(Nc2ccc(F)c(Cl)c2)c(=O)c1=O	nt	0.08
CCOc1ccc(C2CC(=O)N3CN(c4ccc(OCC)cc4)CSC3=C2C#N)cc1 (stereo unspecified)	2.1	0.45
O=C(NCCCN1CCCC1=O)C(=O)NCc1n[nH]c(=O)c2ccccc12	nt	0.53
COc1ccc(C(=O)Cn2c3ccccc3n3nc(-c4ccco4)nc23)cc1OC	-1.2	0.31
Cc1c(C(=O)CC#N)sc2ccc(Cl)cc12	-0.26	nt

Compound activity (PubChem)
